From PubChem BioAssay (NCATS)
Inconclusive results are not listed. More than one record can exist for a structure, and the calls need not agree. Activity calls are given as the source filed them. The call rests on the fitted dose curve; in most records, active means well fitted inhibition curve with a large enough effect; inconclusive means small, poorly fitted or top-dose-only effect; inactive means flat fitted curve, though single readings scatter.

How the values were obtained:
Experiment in all cases: qHTS profiling for inhibitors of Plasmodium falciparum proliferation (AID 504749); further: nearly all actives have a fitted effect of over 60% in size
Details in all cases: P. falciparum in erythrocytes, SYBR Green DNA, 72 h; series mostly up to 28.7 µM
[1] = system: 3D7
Method in brief: (§1)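 SYBR Green fluorescence (ex 485 nm, em 535 nm) reports parasite DNA after 72 h compound exposure of infected red cells at 0.3% parasitemia, 2.5% hematocrit; signal normalized to 0.29 uM artemisinin and vehicle wells.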

[2] = system: C2A
Method in brief: as §1

[3] = system: CP194
Method in brief: as §1

[4] = system: CP201
Method in brief: as §1

[5] = system: CP237
Method in brief: as §1

[6] = system: CP250
Method in brief: as §1

[7] = system: CP256
Method in brief: as §1

[8] = system: CP269
Method in brief: as §1

[9] = system: CP305
Method in brief: as §1

[10] = system: CP315
Method in brief: as §1

[11] = system: CP329
Method in brief: as §1

[12] = system: DIV30
Method in brief: as §1

[13] = system: JCK
Method in brief: as §1

[14] = system: P94_40
Method in brief: as §1

[15] = system: PAD
Method in brief: as §1

[16] = system: PC15
Method in brief: as §1

[17] = system: SC27B
Method in brief: as §1

[18] = system: TAB109
Method in brief: as §1

[19] = system: TAB113
Method in brief: as §1

[20] = system: TAB165
Method in brief: as §1

Measured: Potency
Potency means the concentration at half of the fitted maximal effect.

Cn1cc(C(=O)[C@@H]2CCc3[nH]cnc3C2)c2ccccc21
inactive: [1] | [2] | [3] | [4] | [5] | [6] | [7] | [8] | [9] | [10] | [11] | [12] | [13] | [14] | [15] | [16] | [17] | [18] | [19] | [20]

CNC1=CN(O)C(c2ccccc2)=c2cc(Cl)ccc2=N1
active: [1] 1 µM | [3] 4.26 µM | [8] 3.79 µM | [9] 1.69 µM | [10] 1.9 µM | [14] 5.62 µM | [18] 3.55 µM | [19] 2.82 µM | [20] 4.47 µM
inactive: [5] | [7] | [13] | [16]
3.79 µM (active) and inactive: [11]
4.26 µM (active) and inactive: [4] | [12]

CC1OC(OC2C(O)CC(OC3C(O)CC(OC4CCC5(C)C(CCC6C5CCC5(C)C(C7=CC(=O)OC7)CCC65O)C4)OC3C)OC2C)CC(O)C1O (stereo unspecified)
inactive: [2] | [4] | [6] | [7] | [8] | [9] | [10] | [11] | [12] | [13] | [14] | [15] | [17] | [18] | [19] | [20]

CCN(CC)C(=O)[C@@]1(c2ccccc2)C[C@@H]1CN
inactive: [1] | [2] | [3] | [4] | [5] | [6] | [7] | [8] | [9] | [10] | [11] | [12] | [13] | [14] | [15] | [16] | [17] | [19] | [20]

Cc1cc2nc3c(=O)[nH]c(=O)nc-3n(CC(O)C(O)C(O)COP(=O)(O)O)c2cc1C (stereo unspecified)
inactive: [1] | [2] | [3] | [4] | [5] | [6] | [7] | [8] | [9] | [10] | [11] | [12] | [13] | [14] | [15] | [16] | [17] | [18] | [19] | [20]

CCC(=O)O[C@]1(C(=O)CCl)[C@@H](C)CC2C3C[C@H](F)C4=CC(=O)C=CC4(C)[C@@]3(F)C(O)CC21C (stereo partly specified)
active: [1] 11.2 µM | [2] 12.6 µM | [3] 15.1 µM | [5] 3.55 µM | [6] 12.6 µM | [7] 11.2 µM | [8] 12 µM | [9] 12 µM | [11] 15.1 µM | [12] 12 µM | [14] 8.91 µM | [15] 3.98 µM | [16] 8.91 µM | [17] 7.94 µM | [18] 5.01 µM | [19] 8.91 µM | [20] 10 µM

CC1(C)O[C@@H]2C[C@H]3[C@@H]4CCC5=CC(=O)C=C[C@]5(C)[C@H]4C(O)C[C@]3(C)[C@]2(C(=O)CO)O1 (stereo partly specified)
inactive: [1] | [2] | [3] | [4] | [6] | [7] | [8] | [9] | [11] | [12] | [13] | [14] | [16] | [18] | [19]

CC1CN(c2c(F)c(N)c3c(=O)c(C(=O)O)cn(C4CC4)c3c2F)CC(C)N1 (stereo unspecified)
inactive: [1] | [2] | [3] | [4] | [5] | [6] | [7] | [8] | [9] | [10] | [11] | [12] | [13] | [14] | [15] | [16] | [17] | [18] | [19] | [20]

CCOC(=O)C(CCc1ccccc1)NC(C)C(=O)N1Cc2cc(OC)c(OC)cc2CC1C(=O)O (stereo unspecified)
active: [12] 7.57 µM | [15] 4.47 µM | [16] 10 µM | [17] 7.08 µM | [20] 7.08 µM
inactive: [1] | [4] | [5] | [6] | [7] | [8] | [9] | [10] | [11] | [18] | [19]

C#C[C@]1(O)CC[C@H]2[C@H]3[C@H](CC[C@@]21C)C1=C(CC(=O)CC1)C[C@@H]3C
inactive: [1] | [2] | [3] | [4] | [5] | [6] | [7] | [8] | [9] | [10] | [11] | [13] | [14] | [15] | [16] | [17] | [18] | [19] | [20]

C/C=C1/NN(CCCN2CCN(c3cccc(Cl)c3)CC2)C(=O)N1CCOc1ccccc1
inactive: [1] | [2] | [3] | [4] | [6] | [7] | [8] | [9] | [10] | [11] | [13] | [14] | [15] | [16] | [17] | [18] | [19]

COc1ccc(C(=O)/C(Br)=C/C(=O)O)cc1
inactive: [2] | [4] | [5] | [6] | [7] | [10] | [11] | [13] | [14] | [15] | [16]

Nc1nc2[nH]cc(CCc3ccc(C(=O)NC(CCC(=O)O)C(=O)O)cc3)c2c(=O)[nH]1 (stereo unspecified)
active: [1] 8.91 µM | [2] 0.316 µM | [3] 3.79 µM | [5] 0.0794 µM | [6] 0.251 µM | [7] 0.224 µM | [10] 0.953 µM | [11] 1.2 µM | [13] 5.62 µM | [15] 0.224 µM | [18] 11.2 µM | [20] 7.94 µM

C[N+]12CCCC[C@@H]1CCC(=C(c1cccs1)c1cccs1)C2 (stereo partly specified)
active: [1] 12.6 µM | [8] 13.5 µM | [9] 10.7 µM | [12] 12 µM | [13] 10 µM | [14] 7.94 µM | [15] 11.2 µM | [18] 2.51 µM | [19] 11.2 µM | [20] 12.6 µM

CC1=C(c2ccc(NN=C(C#N)C#N)cc2)NNC(=O)C1
inactive: [1] | [2] | [3] | [4] | [5] | [6] | [7] | [8] | [9] | [10] | [11] | [12] | [13] | [14] | [15] | [16] | [17] | [18] | [20]

COc1ccc(S(=O)(=O)N2c3ccc(Cl)cc3[C@](O)(c3ccccc3Cl)[C@@H]2C(=O)N2CCC[C@H]2C(N)=O)cc1OC
inactive: [1] | [2] | [3] | [4] | [6] | [7] | [8] | [9] | [10] | [11] | [12] | [13] | [18] | [19]

C[C@]12C=CC(=O)N[C@@H]1CC[C@@H]1C2CC[C@]2(C)C(C(=O)Nc3cc(C(F)(F)F)ccc3C(F)(F)F)CC[C@@H]12 (stereo partly specified)
inactive: [2] | [3] | [4] | [6] | [7] | [8] | [11] | [12] | [14] | [15] | [16] | [17] | [18] | [19]
active: [1] 5.62 µM | [5] 5.01 µM

CC(=O)OC1C([N+]2(C)CCCCC2)C[C@H]2C3CC[C@H]4C[C@H](OC(C)=O)C([N+]5(C)CCCCC5)CC4(C)C3CCC12C (stereo partly specified)
inactive: [1] | [2] | [5] | [6] | [7] | [13] | [14] | [15] | [16] | [17] | [18] | [19] | [20]

CCN(CC)CCOCCOC(=O)C(CC)(CC)c1ccccc1 (tested in a mixture with another compound)
active: [7] 5.62 µM | [9] 8.49 µM
inactive: [1] | [10] | [13] | [15] | [18]

Cc1cc(O)c2c(c1)OC1(C)CCC3C(C)(C)CCCC34COC2C14 (stereo unspecified)
inactive: [2] | [4] | [7] | [10] | [11]
active: [19] 8.91 µM

C/C(=C(/CCOC(=O)C(C)C)SS/C(CCOC(=O)C(C)C)=C(\C)N(C=O)Cc1cnc(C)nc1N)N(C=O)Cc1cnc(C)nc1N
inactive: [1] | [2] | [3] | [4] | [5] | [6] | [7] | [8] | [9] | [10] | [12] | [13] | [14] | [15] | [16] | [17] | [18] | [19] | [20]

Cc1cnc(NC(=O)C2C(=O)c3ccccc3S(=O)(=O)N2C)s1 (stereo unspecified)
inactive: [1] | [2] | [3] | [4] | [5] | [6] | [7] | [8] | [9] | [10] | [11] | [12] | [13] | [14] | [15] | [16] | [17] | [18] | [19]

CCOc1ccccc1O[C@@H](c1ccccc1)[C@@H]1CNCCO1
inactive: [4] | [6] | [8] | [9] | [10] | [11]
active: [12] 6.75 µM | [20] 10 µM

O=C(O)C[CH2][Ge](=[O])[O][Ge](=[O])[CH2]CC(=O)O
inactive: [2] | [3] | [4] | [5] | [6] | [7] | [8] | [9] | [10] | [11] | [12] | [13] | [14] | [15] | [16] | [17] | [18] | [19] | [20]

C=C1CC[C@H](O)C/C1=C/C=C1\CCC[C@]2(C)[C@@H]([C@H](C)CCCC(C)(C)O)CC[C@@H]12
active: [12] 9.53 µM | [20] 12.6 µM
inactive: [3] | [4] | [8] | [9] | [10] | [11] | [13]

C=C1N[C@]2(C(=O)COC(C)=O)[C@@H](C[C@H]3[C@@H]4CCC5=CC(=O)C=C[C@]5(C)[C@H]4[C@@H](O)C[C@@]32C)O1
inactive: [5] | [7] | [10] | [13] | [15] | [16] | [18]

CNC1CCc2cc(OC)c(OC)c(OC)c2-c2ccc(OC)c(=O)cc21 (stereo unspecified)
inactive: [2] | [3] | [4] | [6] | [7] | [8] | [9] | [10] | [11] | [13] | [14] | [15] | [16] | [17] | [18] | [19] | [20]

C=C1CC[C@H](O)C/C1=C/C=C1\CCC[C@]2(C)[C@@H]([C@H](C)CC[C@@H](O)C(C)(C)O)CC[C@@H]12
active: [5] 10 µM | [12] 13.5 µM | [17] 11.2 µM | [20] 14.1 µM
inactive: [4] | [8] | [9] | [10] | [11]

CCC1OC(=O)C[C@H](O)C(C)[C@@H](O[C@@H]2OC(C)C(O)C(N(C)C)C2O)C(CCN2CC(C)CC(C)C2)CC(C)C(=O)/C=C/C(C)=C\[C@@H]1COC1OC(C)C(O)C(OC)C1OC (stereo partly specified)
inactive: [1] | [16]
active: [2] 10 µM | [5] 5.01 µM | [7] 8.91 µM | [18] 4.47 µM
